# High-throughput results (PubChem)
# Rows were chosen to be rich in hits. Some 5.1% of all compounds tested hit in one or more screens of this group.
# S1P4 agonist – S1P4 receptor agonists, primary screen, cell-based. Sphingosine 1-phosphate receptor 4 (Homo sapiens), O95977. S1P4-expressing cell line, agonist reporter assay. activation, % at 4.98 µM. 0.35% of 220,000 active; in the data active = activation above about 11%;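 also: 0% = DMSO vehicle and 100% = reference agonist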
# S1P4 antagonist – S1P4 receptor antagonists, primary screen, cell-based; S1P4-expressing cells, antagonist mode, reporter read-out; inhibition, % at 4.98 µM; 0.26% of 220,000 active; AID 1510, 2009; in the data active = inhibition above about 29%;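 also: 0% = wells stimulated with agonist and 100% = vehicle wells without agonist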
# S1P3 antagonist – S1P3 receptor antagonists, primary screen, cell-based | Sphingosine 1-phosphate receptor 3 (Homo sapiens), Q99500 | CHO S1P3 NFAT-BLA reporter, FRET fluorescence, antagonist mode | inhibition, % at 4.98 µM | 0.27% of 170,000 active;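 active = inhibition above the plate cutoff, the mean inhibition of test wells on that plate plus 3 SD, cut at about 28% in these data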;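 also: cells challenged with S1P at its EC80 of 0.8 µM; blue over green emission ratio from cleaved BLA substrate after 4 h stimulation; 0% = S1P-stimulated wells and 100% = unstimulated DMSO-only wells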
# ROMK primary – ROMK potassium channel modulators, primary screen, cell-based, thallium flux, MLSMR library; Tet-inducible ROMK, thallium flux fluorescence; actives lie on both sides; B-score at 10 µM; 2% of 130,000 active;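 active = signal ratio slope over the read window, or its plate-corrected B-score, at least 3 SD from the plate mean, either direction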;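 also: B-score of the F/F0 ratio slope over 7 to 12 s after thallium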
# RAM network inh – inhibitors of the yeast RAM network, primary screen, dse1pr::URA3 reporter, 5-FOA selection. S. cerevisiae dse1pr::URA3 reporter, 5-FOA growth OD615, 2 d; analog-sensitive cbk1-as2 kinase mutant strain. inhibition, % at 50 µM. 1.8% of 190,000 active. AID 868, 2007;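 active = inhibition above a set limit, 3 SD over mean compound inhibition, cut at about 8.4% in these data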;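 also: 0% = DMSO-only wells with no growth and 100% = 10 µM 1-NA-PP1 full growth; inhibition rescues growth on 5-FOA so higher OD means more RAM inhibition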
# KCC2 mod – KCC2 cotransporter modulators, thallium flux, primary screen, cell-based, HEK293 KCC2, FluoZin-2 fluorescence, MLSMR; Solute carrier family 12 member 5 (Homo sapiens), Q9H2X9; KCC2 cells, thallium flux FluoZin-2 fluorescence; B-score of Tl+ flux slope (higher = more flux/activation; lower = inhibition) at 10 µM; 2.2% of 190,000 active; AID 1456, 2008;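 active = thallium flux slope and its plate-corrected score both differing from the plate sample mean at a set confidence after two filtering rounds, in either direction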;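 also: slope of fluorescence scaled to starting intensity during 10 to 20 s after thallium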
# Target sequence (Q9H2X9 whole entry, looked up): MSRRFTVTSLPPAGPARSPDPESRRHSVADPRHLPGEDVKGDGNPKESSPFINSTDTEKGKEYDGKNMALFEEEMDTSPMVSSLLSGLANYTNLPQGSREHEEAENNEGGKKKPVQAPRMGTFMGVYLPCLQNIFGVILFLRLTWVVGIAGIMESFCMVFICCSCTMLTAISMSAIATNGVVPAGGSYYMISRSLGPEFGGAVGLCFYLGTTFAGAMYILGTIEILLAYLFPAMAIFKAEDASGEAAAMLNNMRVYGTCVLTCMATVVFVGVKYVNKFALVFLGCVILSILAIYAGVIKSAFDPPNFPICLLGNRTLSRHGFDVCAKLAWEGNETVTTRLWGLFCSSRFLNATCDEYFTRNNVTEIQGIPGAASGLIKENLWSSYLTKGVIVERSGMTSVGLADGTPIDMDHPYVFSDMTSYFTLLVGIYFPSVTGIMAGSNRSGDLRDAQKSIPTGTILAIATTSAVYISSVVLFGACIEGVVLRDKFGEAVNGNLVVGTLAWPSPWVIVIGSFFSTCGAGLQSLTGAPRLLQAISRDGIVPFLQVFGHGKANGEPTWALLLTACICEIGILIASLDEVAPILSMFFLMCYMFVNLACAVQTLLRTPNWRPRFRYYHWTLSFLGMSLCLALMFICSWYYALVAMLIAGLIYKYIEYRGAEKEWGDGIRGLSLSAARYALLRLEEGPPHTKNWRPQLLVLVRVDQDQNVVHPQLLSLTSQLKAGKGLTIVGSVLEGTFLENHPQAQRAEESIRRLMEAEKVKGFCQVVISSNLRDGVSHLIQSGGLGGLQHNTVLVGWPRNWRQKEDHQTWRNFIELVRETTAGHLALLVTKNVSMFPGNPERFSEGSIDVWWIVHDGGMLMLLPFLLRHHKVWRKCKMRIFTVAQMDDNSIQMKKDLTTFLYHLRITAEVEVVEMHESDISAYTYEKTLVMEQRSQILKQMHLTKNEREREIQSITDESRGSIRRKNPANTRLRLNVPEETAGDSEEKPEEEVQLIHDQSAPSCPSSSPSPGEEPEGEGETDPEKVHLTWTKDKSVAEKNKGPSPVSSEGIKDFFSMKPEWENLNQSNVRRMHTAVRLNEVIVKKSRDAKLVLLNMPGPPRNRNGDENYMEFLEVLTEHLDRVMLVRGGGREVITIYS
# An asterisk follows results filed as active; . = no result given.
SMILES,S1P4 agonist,S1P4 antagonist,S1P3 antagonist,ROMK primary,RAM network inh,KCC2 mod
CCCCc1n[nH]c(=S)n1Cc1ccccc1,0,-9,9,-1.3,0,-0.044
Cn1c(C(=O)O)cc2c(=O)n3ccccc3nc21,4,0,10,.,.,-0.39
CCOC(=O)N1CCC(NC(=O)c2ccc3c(Cl)c4c(nc3c2)CCCC4)CC1,1,0,-1,-2.5*,0,0.15
Cc1ccc(-c2csc(NC(=O)C3=NN(C4CCS(=O)(=O)C4)C(=O)CC3)n2)cc1 (centres undefined),0,-20,9,-0.0078,.,-0.23
O=C(COc1ccc(Cl)cc1Cl)NC(=S)N1CCCc2ccccc21,1,-4,.,-0.55,1,21*
O=C(CSCc1ccco1)Nc1cc(C(F)(F)F)ccc1N1CCOCC1,2,23,.,.,9.1*,-0.26
CC1CCCCC1NC(=S)NC(=O)c1sc2ccccc2c1Cl (centres undefined),0,-2,-13,-0.025,8,2.1
CCCN(CCC)S(=O)(=O)c1cccc(-c2csc(C)n2)c1,0,11,-19,.,.,-2.1
O=C(Nc1ccccc1O)c1nc(Cl)ccc1Cl,1,0,1,-0.38,1,0.2
Cc1[nH]n(-c2ccccc2)c(=O)c1/C=N/O,1,-21,.,1.3,0,.
Cc1cccc(Nc2c([N+](=O)[O-])cc(C(=O)N3CC(=O)Nc4ccccc43)cc2[N+](=O)[O-])c1,-1,4,-6,0.074,9.5*,-1.5
Cc1c(NC(=S)NC(=O)c2sc3ccccc3c2Cl)cccc1C(=O)O,1,-16,-15,1.4,1,-2.7
COC(=O)c1sccc1-c1ccc(C(=O)Nc2cccc(Cl)c2)o1,1,3,.,.,9.8*,0.017
CCOC(=O)c1ccc(NC(=O)C(=O)NCc2ccccn2)cc1,0,3,-6,0.43,1,0.0068
Clc1ccc(C2=Nn3c(nnc3-c3cc(-c4ccccc4)n[nH]3)SC2)cc1,-2,4,.,.,9.1*,.
O=S1(=O)N=C(N(Cc2cccs2)c2ccc(O)cc2)c2ccccc21,1,-4,-2,-0.12,1,0.13
CCOC(=O)/C(C#N)=C\C1=C(N2CCCC2)CC(C)(CC)OC1 (centres undefined),-1,-8,.,0.18,0,0.27
COc1ccc(-c2nnc3sc(CCN4C(=O)c5ccccc5C4=O)nn23)cc1,-1,-8,10,-0.36,9.4*,.
COc1ccc(OC)c(-n2c(=S)[nH]c3c(sc(=S)n3-c3ccccc3)c2=O)c1,1,1,-10,0.18,5,-0.35
CCOC(=O)C1(CCc2ccccc2)CCN(C(=O)[C@@H]2C[C@@H](C)NC(=S)N2)CC1,-1,-11,-2,-1.1,1,.
CCOC(=O)c1c(-n2cnnn2)sc2c1CCCC2,-1,-4,-11,.,.,-2.8
Cc1cc(C)c2oc(C(=O)Nc3ccc(S(=O)(=O)N4CCCC(C)C4)cc3)cc(=O)c2c1 (centres undefined),0,-17,7,.,9.2*,0.23
Cc1ccc(C2c3c(oc4ccc(Cl)cc4c3=O)C(=O)N2CCCN2CCOCC2)o1 (centres undefined),-1,-14,11,.,0,6.6*
Cc1c(-c2ccccc2)sc2nc[nH]c(=S)c12,1,-19,-7,4.9*,5,90*
COc1ccc(C2=NOC(C(=O)NCc3ccccc3)C2)cc1 (centres undefined),0,-25,14,.,3,1.1
SMILES,S1P4 agonist,S1P4 antagonist,S1P3 antagonist,ROMK primary,RAM network inh,KCC2 mod
CCOc1ccccc1NC(=O)C1=C(C)NC(=S)NC1c1cccs1 (centres undefined),0,-2,5,-0.65,9.8*,0.14
Nc1ccc(/C=C/C(=O)c2cccs2)cc1,1,2,-1,-6*,-1,-7.4*
CCOc1ccc(S(=O)(=O)N(C)C)cc1-c1nc2c(C(C)(C)C)nn(C)c2c(=O)[nH]1,0,-4,.,-1.8,5,.
Nc1c(C(=O)Nc2ccccc2F)sc2nc(-c3ccco3)ccc12,-1,-18,.,.,9.2*,-0.046
Cc1cc(C)n2nc(CC#N)c(C#N)c2n1,0,-15,-5,-0.6,3,0.43
CC(=O)N1c2ccc3ccccc3c2C(C)CC12CCCCC2 (centres undefined),-2,5,.,-0.22,10*,0.25
COc1ccc(/C=C2\SC(=O)NC2=S)cc1OC,-1,2,9,.,3,12*
Cc1cc(/C=N/NC(N)=S)c(C)n1-c1cccc(Cl)c1,7,-21,-8,2.2,1,-0.55
CCN(c1ccccc1)S(=O)(=O)c1ccc(NC(=S)NC(=O)c2ccc(Br)o2)cc1,0,1,.,.,1,20*
O=C1c2oc3ccc(Cl)cc3c(=O)c2C(c2ccco2)N1CCN1CCOCC1 (centres undefined),2,-14,-2,.,-1,5.6*
CCc1c(C)sc(NC(=S)N2CC(C)OC(C)C2)c1C(=O)OC (centres undefined),0,2,-14,0.074,11*,2.8
Cc1ccccc1NC1=NC(=S)N(c2ccccc2)C12CCOC(C)(C)C2 (centres undefined),1,-8,.,.,4,26*
CCOC(=O)C1=C(C)Nc2nnnn2C1c1c[nH]c2ccccc12 (centres undefined),-2,-10,19,.,1,0.68
O=C1CN(C(=O)CSc2nc3ccccc3c(=O)n2Cc2ccc(F)cc2)c2ccccc2N1,0,-19,-1,.,4,19*
O=C(c1cccc(F)c1)N1CCCC(C(=O)N2CCN(c3ccccc3)CC2)C1 (centres undefined),1,-24,-10,.,.,-0.36
O=C(CCSc1ccccc1)N1CCCC1,0,-8,-3,0.32,0,0.39
Cc1ccc(Cl)cc1Nc1nc(-c2sc(NC(=O)c3ccccc3)nc2C)cs1,-1,1,.,.,9.3*,-0.7
COc1ccc(C(=O)C/C(=C\C(=O)c2ccc(C)cc2)c2ccccc2)cc1,0,5,.,0.023,11*,-0.13
COc1ccc(CCNC(=O)c2c(-c3ccccc3Cl)noc2C)cc1,2,-3,.,-0.53,1,-1
COc1ccc(Cn2c(C3CC3)nc3ccc(NC(C)=O)cc3c2=O)cc1,-5,2,31,.,10*,-0.035
COc1ccccc1/C=C(/C(=O)OCC(=O)NCc1ccccc1)c1ccccc1,3,-16,-11,.,10*,-0.86
Cc1ccc(NC(=O)CSc2ccccc2NC(=O)c2ccccc2Cl)cc1Cl,0,-22,0,.,2,-0.043
Cc1ccc(C(=O)CN2C(=O)C(=O)N(Cc3ccccc3)C2=O)cc1,-2,0,-5,.,8,-0.24
